Consider nine compounds from PubChem BioAssay (NCI).

This is part of a sample that, as a whole, favours compounds with a hit. Of some 79,000 tested, about 15% had one in any assay. Unmarked numbers belong to inactive results. Calls of active or inactive are those of the source. Cut-off read from the data, not from the text of the source: active = growth inhibition above about 70%; inactive = the rest.

The nature of test [1]: NCI Yeast Anticancer Drug Screen. Data for the rad50 strain (AID 155).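 Note: 0% = growth of vehicle-only cultures of the same strain.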 The following applies: S. cerevisiae rad50 strain growth inhibition, active compounds read high. In short, it runs like this: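 A DNA repair-deficient yeast mutant serves as the test organism; compound-induced growth inhibition is calculated against vehicle-treated cells.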
Test [2] in a line: NCI Yeast Anticancer Drug Screen. Data for the mec2-1 strain (AID 157). The following applies: S. cerevisiae mec2-1 strain, active compounds read high. In short, it runs like this:
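Compounds were applied to mec2-1 yeast cells. Their growth was then compared with that of vehicle-treated cultures to give growth inhibition.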

Test [3] can be described thus: NCI Yeast Anticancer Drug Screen. Data for the sgs1 mgt1 strain (AID 161).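 Note: 0% = growth of cultures given vehicle only.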 The following applies: S. cerevisiae sgs1 mgt1 strain, active compounds read high. In outline:
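This yeast growth screen uses a strain with defined DNA-repair lesions; compound-treated growth is compared with vehicle-treated growth.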

Test [4] can be described thus: NCI Yeast Anticancer Drug Screen. Data for the cln2 rad14 strain (AID 165).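 Note: 0% = growth equal to vehicle treated cultures.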 The following applies: S. cerevisiae cln2 rad14 strain, active compounds read high. In short, it runs like this: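 Strain: cln2 rad14 yeast, altered in cell cycle control and DNA damage repair. Read-out: growth inhibition vs vehicle.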
Test [5] is described as follows: NCI Yeast Anticancer Drug Screen. Data for the bub3 strain (AID 167). The following applies: S. cerevisiae bub3 mutant strain, active compounds read high. In outline:
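Inhibition values come from growth of compound-treated mutant yeast normalised to vehicle-treated controls.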

Test [6] is described as follows: NCI Yeast Anticancer Drug Screen. Data for the mlh1 rad18 strain (AID 175). The following applies: S. cerevisiae mlh1 rad18 strain growth inhibition, active compounds read high. In short, it runs like this: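 A repair-deficient yeast strain is exposed to test compound, and growth is scored relative to vehicle-treated controls.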
The mark [7] stands for this setting: at 5.0 µM (retest, dose inferred, filed as 0.5).
The mark [8] stands for this setting: at 50.0 µM (retest, dose inferred, filed as 5.0).

For the compound `Nc1ncnc2c1cnn2C1CCCCC1`, the growth inhibition was 3% in test [1] (setting [7]); 79% (active) in test [1] (setting [8]); 30.2% in test [1] (at 50.0 µM); -2% in test [2] (setting [7]); 46% in test [2] (setting [8]); 58.8% in test [2] (at 50.0 µM). Moreover, the growth inhibition was 0% in test [3] (setting [7]); 45% in test [3] (setting [8]); 14.9% in test [3] (at 50.0 µM); -1% in test [4] (setting [7]); 68% in test [4] (setting [8]); 36.3% in test [4] (at 50.0 µM). Also, the growth inhibition in test [5] (setting [7]) is -2%; in test [5] (setting [8]), 58%; in test [5] (at 50.0 µM), 32.7%; in test [6] (setting [7]), 1%; in test [6] (setting [8]), 75% (active); in test [6] (at 50.0 µM), 71.2% (active).

Regarding `Cc1cc(=O)[nH]c(NN2C(Cl)C(=O)C2c2ccc(O)cc2)n1` (configuration not stated), the growth inhibition is -14% in test [1] (setting [7]); 81% (active) in test [1] (setting [8]); 82.2% (active) in test [1] (at 50.0 µM); -9% in test [2] (setting [7]); 82% (active) in test [2] (setting [8]); 67.2% in test [2] (at 50.0 µM). Moreover, the growth inhibition is -5% in test [3] (setting [7]); 68% in test [3] (setting [8]); 79.5% (active) in test [3] (at 50.0 µM); 14% in test [4] (setting [7]); 63% in test [4] (setting [8]); 53.6% in test [4] (at 50.0 µM). The growth inhibition in test [5] (setting [7]) was 7%; in test [5] (setting [8]), 94% (active); in test [5] (at 50.0 µM), 78.3% (active); in test [6] (setting [7]), 7%; in test [6] (setting [8]), 92% (active); in test [6] (at 50.0 µM), 71.3% (active).

Turning to `CC(C)(C)N1C(=O)C(Cl)(C#N)C1c1ccccc1` (configuration not stated), the growth inhibition in test [1] (setting [7]) was 7%; in test [1] (setting [8]) it was 25%; in test [1] (at 50.0 µM) it was 43.5%; in test [2] (setting [7]), -4%; in test [2] (setting [8]), 8%; in test [2] (at 50.0 µM) it was 26.6%. For the same compound, the growth inhibition in test [3] (setting [7]) was -3%; in test [3] (setting [8]), 27%; in test [3] (at 50.0 µM) it was 73.5% (active); in test [4] (setting [7]), 9%; in test [4] (setting [8]), 11%; in test [4] (at 50.0 µM), 19.9%. In addition, the growth inhibition in test [5] (setting [7]) was -1%; in test [5] (setting [8]), 0%; in test [5] (at 50.0 µM) it was -6.3%; in test [6] (setting [7]), -11%; in test [6] (setting [8]) it was 26%; in test [6] (at 50.0 µM), 72.5% (active).

Turning to `Cc1nc2c(Cl)nc(Cl)nc2s1`, the growth inhibition was -10% in test [1] (setting [7]); 98% (active) in test [1] (setting [8]); 98.5% (active) in test [1] (at 50.0 µM); 35% in test [2] (setting [7]); 98% (active) in test [2] (setting [8]); 98.5% (active) in test [2] (at 50.0 µM). Also, the growth inhibition in test [3] (setting [7]) was 20%; in test [3] (setting [8]) it was 97% (active); in test [3] (at 50.0 µM), 98.7% (active); in test [4] (setting [7]), -8%; in test [4] (setting [8]), 97% (active); in test [4] (at 50.0 µM), 95.5% (active). For the same compound, the growth inhibition in test [5] (setting [7]) is 15%; in test [5] (setting [8]), 98% (active); in test [5] (at 50.0 µM) it was 98.3% (active); in test [6] (setting [7]) it was 23%; in test [6] (setting [8]) it was 97% (active); in test [6] (at 50.0 µM), 98.2% (active).

`CCC12C=CCN3CCC4(c5cc(C(c6ccccn6)c6cc7ccccc7n6C)c(OC)cc5N(C)C4C(O)(C(=O)OC)C1OC(C)=O)C32` (configuration not stated): the growth inhibition in test [1] (setting [7]) is 4%; in test [1] (setting [8]), 0%; in test [1] (at 50.0 µM) it was 68.3%; in test [2] (setting [7]), 46%; in test [2] (setting [8]), 0%; in test [2] (at 50.0 µM), 81.5% (active). The growth inhibition in test [3] (setting [7]) was -1%; in test [3] (setting [8]), 2%; in test [3] (at 50.0 µM) it was 49.6%; in test [4] (setting [7]), -2%; in test [4] (setting [8]), -5%; in test [4] (at 50.0 µM) it was 83.3% (active). Moreover, the growth inhibition in test [5] (setting [7]) is -2%; in test [5] (setting [8]), -3%; in test [5] (at 50.0 µM) it was 65%; in test [6] (setting [7]), 3%; in test [6] (setting [8]) it was 11%; in test [6] (at 50.0 µM), 94.7% (active).

With `COC1CC(OC(=O)c2ccccc2)C(OC(=O)c2ccccc2)C(C)O1` (configuration not stated), the growth inhibition in test [1] (setting [7]) was -5%; in test [1] (setting [8]), -4%; in test [1] (at 50.0 µM), 9.1%; in test [2] (setting [7]) it was -2%; in test [2] (setting [8]), -2%; in test [2] (at 50.0 µM), 6.1%. In addition, the growth inhibition in test [3] (setting [7]) is -2%; in test [3] (setting [8]), -1%; in test [3] (at 50.0 µM) it was 7.75%; in test [4] (setting [7]), -4%; in test [4] (setting [8]) it was -12%; in test [4] (at 50.0 µM), -16.4%. Besides, the growth inhibition is 44% in test [5] (setting [7]); 64% in test [5] (setting [8]); 83.9% (active) in test [5] (at 50.0 µM); -1% in test [6] (setting [7]); 2% in test [6] (setting [8]); 1.9% in test [6] (at 50.0 µM).

Take `COC(=O)C1(Cc2ccc3c(c2)CCC3)Cc2ccc3c(c2C1O)CCC3` (configuration not stated): the growth inhibition in test [1] (setting [7]) is -2%; in test [1] (setting [8]), 94% (active); in test [1] (at 50.0 µM), 94.6% (active); in test [2] (setting [7]), -1%; in test [2] (setting [8]) it was 96% (active); in test [2] (at 50.0 µM), 94.3% (active). Further, the growth inhibition was 15% in test [3] (setting [7]); 97% (active) in test [3] (setting [8]); 89.9% (active) in test [3] (at 50.0 µM); -4% in test [4] (setting [7]); 94% (active) in test [4] (setting [8]); 85% (active) in test [4] (at 50.0 µM). Moreover, the growth inhibition is -1% in test [5] (setting [7]); 95% (active) in test [5] (setting [8]); 93.7% (active) in test [5] (at 50.0 µM); 4% in test [6] (setting [7]); 94% (active) in test [6] (setting [8]); 85.3% (active) in test [6] (at 50.0 µM).

Take `O=c1[nH]c2c([N+](=O)[O-])cc(Cl)cc2nc1/C=C(\O)c1ccc(F)cc1`: the growth inhibition in test [1] (setting [7]) was 12%; in test [1] (setting [8]) it was 64%; in test [1] (at 50.0 µM), 71.1% (active); in test [2] (setting [7]), -6%; in test [2] (setting [8]) it was 23%; in test [2] (at 50.0 µM), 42.8%. In addition, the growth inhibition in test [3] (setting [7]) was 3%; in test [3] (setting [8]) it was 54%; in test [3] (at 50.0 µM) it was 73.4% (active); in test [4] (setting [7]) it was 5%; in test [4] (setting [8]), 42%; in test [4] (at 50.0 µM) it was 42.2%. The growth inhibition is 2% in test [5] (setting [7]); 41% in test [5] (setting [8]); 43.5% in test [5] (at 50.0 µM); -3% in test [6] (setting [7]); 65% in test [6] (setting [8]); 87.3% (active) in test [6] (at 50.0 µM).

Regarding `Oc1cc(-[n+]2ccc3ccccc3c2)c(O)c2ccccc12`, the growth inhibition in test [1] (setting [7]) was 10%; in test [1] (setting [8]) it was 70% (active); in test [1] (at 50.0 µM), 44.2%; in test [2] (setting [7]) it was -1%; in test [2] (setting [8]), 27%; in test [2] (at 50.0 µM), 39.2%. The growth inhibition was 11% in test [3] (setting [7]); 45% in test [3] (setting [8]); 15.6% in test [3] (at 50.0 µM); -4% in test [4] (setting [7]); -10% in test [4] (setting [8]); -20.8% in test [4] (at 50.0 µM). In addition, the growth inhibition was 24% in test [5] (setting [7]); 72% (active) in test [5] (setting [8]); 64.5% in test [5] (at 50.0 µM); 16% in test [6] (setting [7]); 46% in test [6] (setting [8]); 54.1% in test [6] (at 50.0 µM).
